Experimental data from the supplement of paper PMC6522484.
± gives the standard deviation of the averaged measurements.

Tests used:
DLD1 [1] = assay: cell viability (CellTiter-Glo) relative to plate median (fraction of plate median); higher = more viable cells; conditions: 5 µM; treatment time 24 h; reporter: 7TFP
Procedure, shortened: (§1)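 On parallel plates, a Tecan F500 reader recorded either firefly luciferase or CellTiterGlo luminescence. The plates held colorectal cancer cells stably transduced with lentiviral TCF/Wnt firefly luciferase reporters (7TFP or TCF4/Wnt), seeded in 384-well format and treated 24 h later with library compounds at a final 5 µM for 24 h. Per-well signals were normalised to the plate median (webcellHTS2, additive, no log transformation), and two independent replicates were averaged.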

HCT116 = assay: as above; conditions: 5 µM; treatment time 24 h; reporter: TCF4/Wnt
Procedure, shortened: as §1

SW480 [2] = assay: as above; conditions: 5 µM; treatment time 24 h; reporter: 7TFP
Procedure, shortened: as §1

DLD1 [3] = assay: TCF/Wnt firefly luciferase reporter signal relative to plate median (fraction of plate median); higher = higher Wnt reporter signal; conditions: 5 µM; treatment time 24 h; reporter: 7TFP
Procedure, shortened: as §1

SW480 [4] = assay: as above; conditions: 5 µM; treatment time 24 h; reporter: 7TFP
Procedure, shortened: as §1

| SMILES | cell viability (DLD1 [1]) | cell viability (HCT116) | cell viability (SW480 [2]) | TCF/Wnt firefly luciferase reporter signal (DLD1 [3]) | TCF/Wnt firefly luciferase reporter signal (SW480 [4]) |
| --- | --- | --- | --- | --- | --- |
| NC(=O)c1cccc(N)c1 | 0.983 ± 0.039 | 1.01 ± 0.062 | 0.9685 ± 0.0035 | 0.959 ± 0.13 | 0.853 ± 0.09 |
| O=c1c(-c2ccc(O)cc2)coc2cc(O)ccc12 | 1.01 | 0.9665 ± 0.0021 | 0.902 ± 0.0042 | 0.978 ± 0.059 | 0.971 ± 0.025 |
| COC(=O)[C@H](Cc1ccccc1)NC(=O)[C@@H](N)CC(=O)O | 0.952 ± 0.082 | 1.08 ± 0.11 | 1.06 ± 0.014 | 1.045 ± 0.0071 | 0.985 ± 0.14 |
| C=CCCCCCCCCC(=O)[O-].C=CCCCCCCCCC(=O)[O-].[Zn+2] | 0.996 ± 0.049 | 0.903 ± 0.011 | 0.964 ± 0.023 | 0.94 ± 0.24 | 0.968 ± 0.041 |
| O=C(/C=C/c1ccccc1)c1ccc(O)cc1 | 0.834 ± 0.11 | 0.906 ± 0.047 | 0.898 ± 0.013 | 0.88 ± 0.1 | 0.976 ± 0.2 |
| CC(=O)Nc1ccc(O)cc1 | 0.935 ± 0.028 | 0.948 ± 0.14 | 0.996 ± 0.02 | 0.923 ± 0.12 | 1.05 ± 0.071 |
| CCCc1cc(=O)[nH]c(=S)[nH]1 | 0.959 ± 0.033 | 1.065 ± 0.0071 | 0.998 ± 0.031 | 0.98 ± 0.057 | 1.02 ± 0.028 |
| Cc1occc(=O)c1O | 0.962 ± 0.0099 | 0.973 ± 0.039 | 0.936 ± 0.021 | 0.938 ± 0.1 | 0.85 ± 0.042 |
| O=c1cc(-c2ccccc2O)oc2cc(O)ccc12 | 1.01 ± 0.069 | 1.02 ± 0.094 | 0.976 ± 0.025 | 1.17 ± 0.042 | 1.23 ± 0.085 |
| CS(=O)(=O)c1ccc([C@@H](O)[C@@H](CO)NC(=O)C(Cl)Cl)cc1 | 0.914 ± 0.055 | 0.958 ± 0.06 | 0.925 ± 0.014 | 0.982 ± 0.018 | 0.814 ± 0.058 |
| CCCCCCNC(=O)n1cc(F)c(=O)[nH]c1=O | 1.06 ± 0.042 | 0.925 ± 0.13 | 1.04 ± 0.014 | 0.971 ± 0.13 | 1.08 ± 0.078 |
| N=C(N)c1ccc(OCCCCCOc2ccc(C(=N)N)cc2)cc1 | 0.93 ± 0.21 | 0.9365 ± 0.0078 | 1.01 ± 0.014 | 1.035 ± 0.0071 | 0.795 ± 0.013 |
| Oc1c(Cl)cc(Cl)c2cccnc12 | 0.9925 ± 0.00071 | 1.02 ± 0.081 | 0.963 ± 0.033 | 1.03 ± 0.16 | 1.07 ± 0.021 |
| COC(=O)C1=CO[C@@H](O[C@@H]2O[C@H](CO)[C@@H](O)[C@H](O)[C@H]2O)[C@@H]2[C@@H](C)CC(=O)[C@]12O | 0.871 ± 0.067 | 0.88 ± 0.17 | 0.988 ± 0.06 | 1.04 ± 0.19 | 1.08 ± 0.035 |
| CCCCCC(C)N (stereo not given) | 1.02 ± 0.066 | 1.09 ± 0.021 | 0.954 ± 0.0099 | 1.14 ± 0.078 | 1.08 ± 0.057 |
| CCCN(CCC)CCc1cccc2c1CC(=O)N2 | 1.02 ± 0.059 | 1.08 ± 0.014 | 1.01 ± 0.044 | 1.18 ± 0.092 | 1.07 ± 0.028 |
| CN(C)c1ccc(O)c2c1C[C@H]1C[C@H]3[C@H](N(C)C)C(O)=C(C(N)=O)C(=O)[C@@]3(O)C(O)=C1C2=O | 0.991 ± 0.0099 | 1.03 ± 0.09 | 0.943 ± 0.048 | 1.05 ± 0.042 | 1.08 ± 0.085 |
| NS(=O)(=O)c1cc2c(cc1Cl)NC(C1CC3C=CC1C3)NS2(=O)=O (stereo not given) | 0.973 ± 0.052 | 0.962 ± 0.0071 | 0.983 ± 0.0042 | 1.1 ± 0.035 | 0.879 ± 0.04 |
| O=C1CN(/N=C/c2ccc([N+](=O)[O-])o2)C(=O)N1 | 1.03 ± 0.11 | 1.02 ± 0.037 | 0.949 | 0.954 ± 0.043 | 0.995 ± 0.12 |
| C=C1C2CC[C@@]3(C)[C@H](c4ccoc4)OC(=O)C[C@]13O[C@H]1CC(=O)C(C)(C)[C@H](C(O)C(=O)OC)[C@@]21C (stereo not given in full) | 0.97 ± 0.042 | 1.01 ± 0.087 | 0.991 ± 0.055 | 1.02 ± 0.11 | 1.02 ± 0.047 |
| COc1ccc(-c2coc3c(O)c(OC)ccc3c2=O)cc1 | 0.969 ± 0.073 | 0.984 ± 0.08 | 0.99 ± 0.014 | 1 ± 0.12 | 1.01 ± 0.095 |
| CCN(CC)CCNC(=O)c1cc(Br)c(N)cc1OC | 1.02 ± 0.081 | 1.07 ± 0.028 | 1.02 ± 0.047 | 0.985 ± 0.05 | 1.16 ± 0.078 |
| CC(=O)O[C@@H]1CC(=O)[C@@]2(C)C(CC(=O)[C@]3(C)C2CC[C@@]2(C)[C@H](c4ccoc4)OC(=O)C4OC423)C1(C)C (stereo not given in full) | 1.025 ± 0.0071 | 1.025 ± 0.0071 | 0.981 ± 0.0057 | 0.986 ± 0.12 | 1.05 ± 0.098 |
| NCCCC[C@H](N[C@@H](CCc1ccccc1)C(=O)O)C(=O)N1CCC[C@H]1C(=O)O | 1.03 ± 0.05 | 1.01 ± 0.07 | 1.003 ± 0.0099 | 0.9065 ± 0.00071 | 0.827 ± 0.069 |
| C#C[C@]1(O)CC[C@H]2[C@@H]3CCC4=Cc5oncc5C[C@]4(C)[C@H]3CC[C@@]21C | 1.06 ± 0.021 | 0.936 ± 0.029 | 1.01 ± 0.035 | 1.04 | 0.817 ± 0.046 |
| CC(=O)O[C@H]1CC[C@]2(C)C3=C(CC[C@H]2C1(C)C)[C@]1(C)CC[C@H]([C@H](C)CCC=C(C)C)[C@@]1(C)CC3 | 0.966 ± 0.036 | 0.957 ± 0.055 | 0.953 ± 0.034 | 0.9 ± 0.098 | 0.958 ± 0.1 |
| OC(c1cc(C(F)(F)F)nc2c(C(F)(F)F)cccc12)C1CCCCN1 (stereo not given) | 0.953 ± 0.033 | 1.005 ± 0.0071 | 1.02 ± 0.051 | 1.18 ± 0.028 | 1.11 ± 0.057 |
| NC(=O)c1ncn([C@@H]2O[C@H](CO)[C@@H](O)[C@H]2O)c1N | 0.989 ± 0.03 | 0.947 ± 0.055 | 0.949 ± 0.04 | 1 ± 0.012 | 0.927 ± 0.044 |
| CC(=O)Oc1ccccc1C(=O)O | 1.01 ± 0.035 | 1.02 ± 0.031 | 1.025 ± 0.0071 | 1.05 ± 0.014 | 0.97 ± 0.14 |
| CC1(C)C(=O)C=C[C@@]2(C)C1CC(=O)[C@@]1(C)C3=CC(=O)O[C@@H](c4ccoc4)[C@]3(C)CCC12 (stereo not given in full) | 0.921 ± 0.04 | 0.988 ± 0.045 | 0.977 ± 0.027 | 0.913 ± 0.03 | 0.956 ± 0.076 |
